Some structures have more than one record in an assay (separate samples or runs), and their calls can disagree. Calls of active or inactive are those of the source. The calls were made as follows: active = hit-call score of the fitted dose curve at least 0.9, where 1 is the maximum; inactive = score below 0.9.
Key:
Details in all cases: mRNA level, 48 h; actives raise or lower the signal
[1] = read-out: Protein phosphatase 2A (PPP2R4), PTPA (gene 5524); test: LTEA_HepaRG_PPP2R4: Life Technologies and Expression Analysis (LTEA) Assay for Protein phosphatase 2A (PPP2R4) using HepaRG (AID 2283522)
In short: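 Gene-expression endpoint in HepaRG hepatic cells: 48 h treatment across eight half-log concentrations up to 100 uM in 0.5% DMSO. PPP2R4 mRNA by qRT-PCR, normalized to three endogenous control genes.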

[2] = read-out: Phosphatase and tensin (PTEN), PTEN (gene 5728); test: LTEA_HepaRG_PTEN: Life Technologies and Expression Analysis (LTEA) Assay for Phosphatase and tensin (PTEN) using HepaRG (AID 2283523)
In short: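 Differentiated human HepaRG cells, plated 48 h then switched to serum-free induction medium, were exposed in duplicate for 48 h to eight half-log concentrations up to 100 uM in 0.5% DMSO. PTEN mRNA measured by TaqMan qRT-PCR, normalized to ACTB/GAPDH/POLR2A, bidirectional fit versus DMSO.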

[3] = read-out: solute carrier (SLC22A1), SLC22A1 (gene 6580); test: LTEA_HepaRG_SLC22A1: Life Technologies and Expression Analysis (LTEA) Assay for solute carrier (SLC22A1) using HepaRG (AID 2283524)
In short: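 Human HepaRG cells were plated 48 h, switched to serum-free induction medium, then exposed in duplicate for 48 h to 8-point half-log series from 100 uM in 0.5% DMSO. SLC22A1 mRNA measured by qRT-PCR, normalized to ACTB/GAPDH/POLR2A, fitted bidirectionally versus DMSO.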

[4] = read-out: Pyruvate Dehydrogenase Kinase 4 (PDK4), PDK4 (gene 5166); test: LTEA_HepaRG_PDK4: Life Technologies and Expression Analysis (LTEA) Assay for Pyruvate Dehydrogenase Kinase 4 (PDK4) using HepaRG (AID 2283525)
In short: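 Differentiated human HepaRG cells, pre-cultured 48 h, were exposed in duplicate for 48 h in serum-free induction medium to eight half-log concentrations up to 100 uM in 0.5% DMSO. PDK4 mRNA was quantified by qRT-PCR, normalized to ACTB, GAPDH and POLR2A, bidirectional fitting versus DMSO.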

[5] = read-out: NAD(P)H dehydrogenase [quinone] 1 (NQO1), NQO1 (gene 1728); test: LTEA_HepaRG_NQO1: Life Technologies and Expression Analysis (LTEA) Assay for NAD(P)H dehydrogenase [quinone] 1 (NQO1) using HepaRG (AID 2283526)
In short: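 Human HepaRG hepatic cells received chemicals for 48 h in serum-free induction medium with 0.5% DMSO, up to 100 uM. Expression was assessed by TaqMan qRT-PCR against housekeeping controls and fitted bidirectionally against DMSO.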

[6] = read-out: Nuclear factor erythroid 2-related factor 2 (Homo sapiens) (UniProt Q16236); test: LTEA_HepaRG_NFE2L2: Life Technologies and Expression Analysis (LTEA) Assay for Nuclear factor erythroid 2-related factor 2 (NFE2L2) Transcription Factor using HepaRG (AID 2283527)
In short: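 Differentiated human HepaRG cells in serum-free induction medium were exposed for 48 h to eight concentrations (top 100 uM, half-log dilutions, 0.5% DMSO), in duplicate. NFE2L2 mRNA was quantified by TaqMan qRT-PCR, normalized to ACTB, GAPDH and POLR2A, with bidirectional fitting versus DMSO.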

[7] = read-out: succinate dehydrogenase complex iron sulfur subunit B (SDHB), SDHB (gene 6390); test: LTEA_HepaRG_SDHB: Life Technologies and Expression Analysis (LTEA) Assay for succinate dehydrogenase complex iron sulfur subunit B (SDHB) using HepaRG (AID 2283528)
In short: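 HepaRG cells (~100,000/well, plated 48 h) exposed in duplicate for 48 h in serum-free induction medium to 8-point half-log series from 100 uM in 0.5% DMSO; mRNA by qRT-PCR normalised to ACTB, GAPDH, POLR2A; bidirectional fit versus DMSO.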

[8] = read-out: Signal transducer and activator of transcription 3 (Homo sapiens) (UniProt P40763); test: LTEA_HepaRG_STAT3: Life Technologies and Expression Analysis (LTEA) Assay for Signal transducer and activator of transcription (STAT3) using HepaRG (AID 2283529)
In short: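 Differentiated human HepaRG cells in serum-free induction medium were exposed in duplicate for 48 h to eight half-log concentrations up to 100 uM in 0.5% DMSO. STAT3 mRNA was quantified by TaqMan qRT-PCR, normalized to ACTB, GAPDH and POLR2A, and fitted bidirectionally against DMSO.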

[9] = read-out: solute carrier (SLCO1B1), SLCO1B1 (gene 10599); test: LTEA_HepaRG_SLCO1B1: Life Technologies and Expression Analysis (LTEA) Assay for solute carrier (SLCO1B1) using HepaRG (AID 2283530)
In short: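 Human HepaRG cultures treated for 48 h with an eight-concentration half-log series topping at 100 uM; SLCO1B1 measured by qRT-PCR and fitted bidirectionally relative to DMSO.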

[10] = read-out: sulfotransferase 2A1 (SULT2A1), SULT2A1 (gene 6822); test: LTEA_HepaRG_SULT2A1: Life Technologies and Expression Analysis (LTEA) Assay for sulfotransferase 2A1 (SULT2A1) using HepaRG (AID 2283531)
In short: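 Gene-expression endpoint in a human liver cell line: SULT2A1 mRNA change after 48 h chemical treatment, curves fitted in both directions relative to 0.5% DMSO vehicle. Concentrations spanned eight half-log steps from 100 uM.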

[11] = read-out: Transforming Growth Factor (TGFA), TGFA (gene 7039); test: LTEA_HepaRG_TGFA: Life Technologies and Expression Analysis (LTEA) Assay for Transforming Growth Factor (TGFA) using HepaRG (AID 2283532)
In short: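 Differentiated human HepaRG cells, plated 48 h then switched to serum-free induction medium, were exposed in duplicate for 48 h to 8-point half-log series from 100 uM in 0.5% DMSO. TGFA mRNA measured by qRT-PCR, normalized to ACTB/GAPDH/POLR2A, bidirectional fit versus DMSO.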

[12] = read-out: Transforming Growth Factor (TGFB1), TGFB1 (gene 7040); test: LTEA_HepaRG_TGFB1: Life Technologies and Expression Analysis (LTEA) Assay for Transforming Growth Factor (TGFB1) Transporter using HepaRG (AID 2283533)
In short: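 Eight-point concentration-response (max 100 uM, half-log) in HepaRG under serum-free induction conditions, 48 h. TGFB1 mRNA by qRT-PCR, housekeeping-normalized.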

TIMP1, TIMP1 (gene 7076) = test: LTEA_HepaRG_TIMP1: Life Technologies and Expression Analysis (LTEA) Assay for TIMP1 using HepaRG (AID 2283534)
In short: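 TIMP1 induction or repression in HepaRG cells after 48 h chemical exposure (eight concentrations, highest 100 uM), assessed by normalized qRT-PCR with bidirectional fitting to DMSO controls.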

[13] = read-out: Tumor necrosis factor receptor 1 (TNFRSF1A), TNFRSF1A (gene 7132); test: LTEA_HepaRG_TNFRSF1A: Life Technologies and Expression Analysis (LTEA) Assay for Tumor necrosis factor receptor 1 (TNFRSF1A) using HepaRG (AID 2283535)
In short: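 Assay uses 48 h chemical treatment of differentiated HepaRG monolayers, tested in duplicate at eight concentrations from 100 uM downward in 0.5% DMSO. mRNA is normalized to ACTB, GAPDH and POLR2A, with induction or suppression fitted relative to vehicle.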

[14] = read-out: Thyroid Hormone Responsive (THRSP), THRSP (gene 7069); test: LTEA_HepaRG_THRSP: Life Technologies and Expression Analysis (LTEA) Assay for Thyroid Hormone Responsive (THRSP) using HepaRG (AID 2283536)
In short: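 Differentiated human HepaRG cells were exposed in duplicate for 48 h in serum-free induction medium to eight concentrations (top 100 uM, half-log steps, 0.5% DMSO). Expression was quantified by TaqMan qRT-PCR, normalized to ACTB, GAPDH and POLR2A, with bidirectional fitting against DMSO.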

[15] = read-out: UDP glucuronosyltransferase (UGT1A1), UGT1A1 (gene 54658); test: LTEA_HepaRG_UGT1A1: Life Technologies and Expression Analysis (LTEA) Assay for UDP glucuronosyltransferase (UGT1A1) using HepaRG (AID 2283538)
In short: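 Human liver HepaRG cultures receive test chemical for 48 h, up to 100 uM in 0.5% DMSO, with phenobarbital induction controls. UGT1A1 mRNA is measured by qRT-PCR and normalized to ACTB, GAPDH and POLR2A.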

[16] = read-out: UDP glucuronosyltransferase (UGT1A6), UGT1A6 (gene 54578); test: LTEA_HepaRG_UGT1A6: Life Technologies and Expression Analysis (LTEA) Assay for UDP glucuronosyltransferase (UGT1A6) using HepaRG (AID 2283539)
In short: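 Measures mRNA change in HepaRG hepatic cells exposed 48 h to chemicals (eight-point, maximum 100 uM, 0.5% DMSO vehicle) in serum-free induction medium. Expression normalized to endogenous controls; DMSO served as negative control and baseline.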

[17] = read-out: X-box binding protein 1 (XBP1), XBP1 (gene 7494); test: LTEA_HepaRG_XBP1: Life Technologies and Expression Analysis (LTEA) Assay for X-box binding protein 1 (XBP1) using HepaRG (AID 2283540)
In short: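 Eight concentrations (half-log, highest 100 uM, 0.5% DMSO) tested in duplicate on HepaRG cells over 48 h in serum-free induction medium; qRT-PCR of XBP1 normalised to ACTB, GAPDH, POLR2A.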

[18] = read-out: Cellular tumor antigen p53 (Homo sapiens) (UniProt P04637); test: LTEA_HepaRG_TP53: Life Technologies and Expression Analysis (LTEA) Assay for Tumor Protein P53 (TP53) using HepaRG (AID 2283537)
In short: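 Differentiated HepaRG cells in serum-free induction medium exposed 48 h in duplicate to 8 half-log concentrations, top 100 uM, 0.5% DMSO. TP53 mRNA by TaqMan qRT-PCR (Fluidigm), normalized to ACTB, GAPDH, POLR2A; fitted bidirectionally versus DMSO.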

Measured: AC50

Signal transducer and activator of transcription 3 (Homo sapiens), sequence (P40763 whole entry, looked up): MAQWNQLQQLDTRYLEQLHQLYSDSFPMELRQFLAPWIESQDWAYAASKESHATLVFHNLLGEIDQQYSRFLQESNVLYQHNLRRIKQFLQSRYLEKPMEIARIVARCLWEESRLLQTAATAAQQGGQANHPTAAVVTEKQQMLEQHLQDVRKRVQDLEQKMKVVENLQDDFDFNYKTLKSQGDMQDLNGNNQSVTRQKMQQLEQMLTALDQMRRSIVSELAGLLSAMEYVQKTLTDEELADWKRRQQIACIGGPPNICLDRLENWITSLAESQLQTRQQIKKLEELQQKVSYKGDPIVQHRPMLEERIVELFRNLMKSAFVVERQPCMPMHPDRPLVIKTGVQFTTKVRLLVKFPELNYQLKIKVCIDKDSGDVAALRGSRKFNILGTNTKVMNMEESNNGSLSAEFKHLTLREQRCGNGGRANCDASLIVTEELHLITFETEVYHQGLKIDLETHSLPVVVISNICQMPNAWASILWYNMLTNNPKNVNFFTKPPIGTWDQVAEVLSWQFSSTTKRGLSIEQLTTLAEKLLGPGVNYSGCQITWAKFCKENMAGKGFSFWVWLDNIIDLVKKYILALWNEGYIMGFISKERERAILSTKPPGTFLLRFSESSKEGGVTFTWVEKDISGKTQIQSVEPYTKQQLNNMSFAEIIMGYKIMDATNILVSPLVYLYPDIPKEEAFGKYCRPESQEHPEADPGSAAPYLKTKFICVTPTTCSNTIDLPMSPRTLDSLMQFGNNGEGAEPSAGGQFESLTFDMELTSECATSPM
Nuclear factor erythroid 2-related factor 2 (Homo sapiens), sequence (Q16236 whole entry, looked up): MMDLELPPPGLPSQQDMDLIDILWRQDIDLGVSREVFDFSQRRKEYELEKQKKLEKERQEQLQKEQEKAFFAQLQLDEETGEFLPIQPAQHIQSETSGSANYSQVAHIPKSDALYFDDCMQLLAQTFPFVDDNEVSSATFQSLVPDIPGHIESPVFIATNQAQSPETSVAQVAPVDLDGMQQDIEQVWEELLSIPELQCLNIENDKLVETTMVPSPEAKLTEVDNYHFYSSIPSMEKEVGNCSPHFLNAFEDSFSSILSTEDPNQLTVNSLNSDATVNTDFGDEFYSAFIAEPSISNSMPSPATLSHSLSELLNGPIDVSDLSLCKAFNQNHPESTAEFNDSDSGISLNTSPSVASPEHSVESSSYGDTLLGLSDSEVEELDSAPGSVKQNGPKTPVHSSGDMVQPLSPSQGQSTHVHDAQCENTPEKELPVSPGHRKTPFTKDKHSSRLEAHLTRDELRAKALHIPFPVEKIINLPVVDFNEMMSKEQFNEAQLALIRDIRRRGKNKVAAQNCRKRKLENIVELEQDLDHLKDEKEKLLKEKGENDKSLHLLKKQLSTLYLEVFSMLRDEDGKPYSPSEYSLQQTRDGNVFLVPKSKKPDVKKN
Cellular tumor antigen p53 (Homo sapiens), sequence (P04637 whole entry, looked up): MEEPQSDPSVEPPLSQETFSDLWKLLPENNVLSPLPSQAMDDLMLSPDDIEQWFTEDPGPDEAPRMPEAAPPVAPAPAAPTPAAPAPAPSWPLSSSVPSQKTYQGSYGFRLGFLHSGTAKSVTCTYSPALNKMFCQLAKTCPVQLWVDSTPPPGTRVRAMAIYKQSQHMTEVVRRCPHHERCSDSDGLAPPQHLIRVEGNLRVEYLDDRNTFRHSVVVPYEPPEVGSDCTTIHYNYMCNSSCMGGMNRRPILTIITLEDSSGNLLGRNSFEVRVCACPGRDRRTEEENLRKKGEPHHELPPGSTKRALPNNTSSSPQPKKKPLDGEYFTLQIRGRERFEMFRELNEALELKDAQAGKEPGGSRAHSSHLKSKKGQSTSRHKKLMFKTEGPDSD

CCCC1COC(Cn2cncn2)(c2ccc(Cl)cc2Cl)O1 (stereo unspecified)
active: [3] 40.5 µM | [4] 12.3 µM | [5] 50 µM | [6] 83.6 µM | [9] 62.8 µM | [10] 59 µM | [11] 50 µM | [12] 27.3 µM | [14] 7.44 µM | [15] 35.8 µM | [16] 59.5 µM
inactive: [1] | [2] | [7] | [8] | TIMP1, TIMP1 (gene 7076) | [13] | [17]

CNC(=S)S
inactive: all assays above

CNC(=O)ON=CC(C)(C)SC
not listed: [18]
inactive: all other assays above

O=C(O)c1nc(Cl)ccc1Cl
inactive: [1] | [2] | [3] | [4] | [5] | [6] | [7] | [8] | [9] | [10] | [11] | [12] | TIMP1, TIMP1 (gene 7076) | [13] | [14] | [15] | [16] | [17]
active: [4] 50 µM

CCc1nn(C)c(C(=O)NCc2ccc(C(C)(C)C)cc2)c1Cl
inactive: [1] | [7] | [8]
active: [2] 50 µM | [3] 4.52 µM | [4] 0.723 µM | [5] 50 µM | [6] 10.6 µM | [9] 31.3 µM | [10] 26.8 µM | [11] 16.4 µM | [12] 50 µM | TIMP1, TIMP1 (gene 7076) 28 µM | [13] 27.4 µM | [14] 1.06 µM | [18] 12.1 µM | [15] 27.8 µM | [16] 37.1 µM | [17] 13.6 µM

CCOC(=O)CC(SP(=S)(OC)OC)C(=O)OCC (stereo unspecified)
not listed: [18]
inactive: all other assays above
